Some test systems named below: EKVX NSCLC; SN12C renal; UO-31 renal; TK-10 renal; ACHN renal; CAKI-1 renal; A498 renal; CCRF-CEM leukemia; MOLT-4 leukemia; SR leukemia; RPMI-8226 leukemia; OVCAR-8 ovarian; OVCAR-5 ovarian; OVCAR-4 ovarian; SK-OV-3 ovarian; IGROV1 ovarian; OVCAR-3 ovarian; NCI/ADR-RES ovarian.
Assay in all cases: NCI-60 one-dose screen, 48 h (100 = growth as untreated, 0 = no growth, -100 = all killed)
What all share (conditions): 10 µM unless noted

Structures are written as SMILES. Compounds without any hit were thinned out: in the full panel of roughly 83,000, 20% have a hit.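 Step 1: grow cells in 96-well plates. Step 2: add test compound at a single concentration. Step 3: incubate 48 h. Step 4: record percent growth.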 A number with no mark means an inactive call. Active and inactive are the calls of the source. How the source made its calls: active means growth percent below 10; inactive means the rest.

Consider `CNC(=O)c1c(C)oc2cc(Oc3ncnc4cc(OC)c(OC)cc34)ccc12`, for which the growth was 113% in the assay with EKVX NSCLC; 107% with SN12C renal; 66% with UO-31 renal; 98.9% in the assay on TK-10 renal; 104% in the assay on ACHN renal; 82.2% in the assay with CAKI-1 renal. Further, the growth in the assay with A498 renal is 19.5%; in the assay on CCRF-CEM leukemia, 86.2%; in the assay on MOLT-4 leukemia, 85.6%; with SR leukemia it was 85.7%; in the assay on RPMI-8226 leukemia it was 105%; in the assay with OVCAR-8 ovarian it was 85.3%. Besides, the growth in the assay with OVCAR-5 ovarian is 95.3%; with OVCAR-4 ovarian, 78.3%; in the assay on SK-OV-3 ovarian it was 92.3%; in the assay with IGROV1 ovarian, 95.2%; with OVCAR-3 ovarian it was 89.2%; in the assay on NCI/ADR-RES ovarian, 95.1%.

As to `C[C@@H]1COC(Nc2ccc3ncnc(Nc4ccc(OCc5nccs5)c(Cl)c4)c3c2)=N1`, the growth with EKVX NSCLC was 32.2%; with SN12C renal it was 53.8%; in the assay on UO-31 renal it was 18.7%; with TK-10 renal, 20.4%; in the assay with ACHN renal, 23.3%; with CAKI-1 renal it was 36.4%. The growth with A498 renal was 22.5%; in the assay on CCRF-CEM leukemia, 24.7%; in the assay on MOLT-4 leukemia, 18.4%; in the assay with SR leukemia it was 17.6%; in the assay with RPMI-8226 leukemia, 18.8%; with OVCAR-8 ovarian, 10.4%. Besides, the growth with OVCAR-5 ovarian was 59.6%; with OVCAR-4 ovarian it was 25.3%; with SK-OV-3 ovarian, -3.87% (active); with IGROV1 ovarian, 0.932% (active); in the assay on OVCAR-3 ovarian it was 31.7%; with NCI/ADR-RES ovarian it was 9.99% (active).

`Cc1c(NC(=O)OC[C@@H]2COCCN2)cn2ncnc(Nc3ccc4c(cnn4Cc4cccc(F)c4)c3)c12`: the growth with EKVX NSCLC was 4.4% (active); in the assay on SN12C renal it was 0.74% (active); in the assay with UO-31 renal, -40.5% (active); in the assay on TK-10 renal, -7.43% (active); in the assay with ACHN renal, -0.373% (active); in the assay with CAKI-1 renal it was -2.81% (active). The growth in the assay on A498 renal is -68.8% (active); with CCRF-CEM leukemia, 6.97% (active); in the assay on MOLT-4 leukemia, 1.8% (active); in the assay with SR leukemia, -4.38% (active); in the assay with RPMI-8226 leukemia, 5.44% (active); in the assay on OVCAR-8 ovarian, -4.01% (active). The growth in the assay on OVCAR-5 ovarian is 7.38% (active); in the assay with OVCAR-4 ovarian, 24%; in the assay on SK-OV-3 ovarian it was -9.89% (active); in the assay on IGROV1 ovarian, -4.73% (active); in the assay on OVCAR-3 ovarian, 12.8%; in the assay with NCI/ADR-RES ovarian, 19.8%.

Turning to `NC1(C(=O)N[C@@H](CCO)c2ccc(Cl)cc2)CCN(c2ncnc3[nH]ccc23)CC1`, the growth with EKVX NSCLC is 61.9%; in the assay with SN12C renal, 55.6%; with UO-31 renal, 17.5%; in the assay on TK-10 renal, 13.7%; with ACHN renal it was 53.4%; in the assay with CAKI-1 renal it was 34.4%. For the same molecule, the growth with A498 renal is -46.2% (active); in the assay on CCRF-CEM leukemia it was 41.6%; with MOLT-4 leukemia, 11.4%; in the assay with SR leukemia, 23.7%; with RPMI-8226 leukemia, 80%; in the assay with OVCAR-8 ovarian it was 76.4%. The growth is 51.6% in the assay with OVCAR-5 ovarian; 64.9% in the assay on OVCAR-4 ovarian; -6.71% (active) with SK-OV-3 ovarian; 3.26% (active) in the assay on IGROV1 ovarian; 61.3% in the assay with OVCAR-3 ovarian; 90.7% with NCI/ADR-RES ovarian.

As for `CC(C)CC(=O)Nc1n[nH]c2c1CN(C(=O)C1CCN(C)CC1)C2(C)C`, the growth in the assay on EKVX NSCLC was 57.8%; in the assay on SN12C renal it was 19.2%; in the assay on UO-31 renal, 80.9%; in the assay on TK-10 renal, 49.2%; with ACHN renal, 54.2%; in the assay with CAKI-1 renal it was 39.8%. In addition, the growth was 7.55% (active) in the assay on A498 renal; 7.27% (active) in the assay with CCRF-CEM leukemia; 4.42% (active) with MOLT-4 leukemia; 2.42% (active) in the assay with SR leukemia; 3.37% (active) in the assay on RPMI-8226 leukemia; 15.4% in the assay on OVCAR-8 ovarian. The growth in the assay with OVCAR-5 ovarian is 8.63% (active); with OVCAR-4 ovarian, 33.5%; with SK-OV-3 ovarian, -1.71% (active); in the assay on IGROV1 ovarian, 15.4%; in the assay on OVCAR-3 ovarian, 18.3%; with NCI/ADR-RES ovarian, 96.1%.

As for `O=C1NC(=O)[C@@H](c2cn3c4c(cccc24)CCC3)[C@@H]1c1c[nH]c2ccccc12`, the growth with EKVX NSCLC was 31.4%; in the assay with SN12C renal, 31.1%; in the assay on UO-31 renal it was 45.9%; in the assay with TK-10 renal, 43%; with ACHN renal, 35.7%; with CAKI-1 renal, 27%. Further, the growth is 11.8% with A498 renal; 20.9% in the assay with CCRF-CEM leukemia; 18.6% in the assay with MOLT-4 leukemia; 13.8% in the assay with SR leukemia; 22.8% in the assay with RPMI-8226 leukemia; 11.3% in the assay on OVCAR-8 ovarian. Moreover, the growth is 48% in the assay on OVCAR-5 ovarian; 55.4% with OVCAR-4 ovarian; -0.0481% (active) with SK-OV-3 ovarian; 27.7% in the assay with IGROV1 ovarian; 18.4% in the assay with OVCAR-3 ovarian; 9.44% (active) with NCI/ADR-RES ovarian.

Take `CN(C[C@@H]1COCCO1)S(=O)(=O)Nc1ccc2ccc3ncc(-c4cnn(C)c4)cc3c(=O)c2c1`: the growth was 52.9% with EKVX NSCLC; 38.9% in the assay with SN12C renal; 8.44% (active) with UO-31 renal; 37.2% in the assay on TK-10 renal; 22.2% in the assay with ACHN renal; 7.99% (active) with CAKI-1 renal. For the same molecule, the growth with A498 renal was -19% (active); with CCRF-CEM leukemia it was 34.9%; in the assay with MOLT-4 leukemia, 21.1%; in the assay with SR leukemia it was 13.1%; in the assay on RPMI-8226 leukemia it was 38.5%; with OVCAR-8 ovarian it was 31.3%. The growth in the assay on OVCAR-5 ovarian was 55.2%; with OVCAR-4 ovarian, 38.2%; with SK-OV-3 ovarian, 1.71% (active); in the assay with IGROV1 ovarian it was 11.5%; in the assay with OVCAR-3 ovarian, 55.4%; in the assay on NCI/ADR-RES ovarian it was 52.1%.

`O=C(NC[C@H](O)CO)c1ccncc1Nc1ccc(I)cc1F`: the growth is 45.1% with EKVX NSCLC; 60.3% with SN12C renal; 35.1% with UO-31 renal; 40.5% in the assay on TK-10 renal; 41.4% in the assay with ACHN renal; 32.7% in the assay with CAKI-1 renal. For the same molecule, the growth in the assay with A498 renal was -21.9% (active); in the assay on CCRF-CEM leukemia, 102%; in the assay with MOLT-4 leukemia it was 90.3%; in the assay on SR leukemia, 57.2%; with RPMI-8226 leukemia, 74.6%; in the assay on OVCAR-8 ovarian, 66.9%. Besides, the growth with OVCAR-5 ovarian was 7.42% (active); with OVCAR-4 ovarian, 41.4%; with SK-OV-3 ovarian, 33.8%; with IGROV1 ovarian, 16.3%; with OVCAR-3 ovarian it was 83.7%; in the assay on NCI/ADR-RES ovarian, 58.7%.

Values taken from PubChem BioAssay (NCI).
